# Experimental data reported in PubChem BioAssay AID2590 (National Center for Advancing Translational Sciences (NCATS), 2010).
# Where “and” joins values, the source holds several entries; their conditions need not be identical. Identical values can stand only once. Inconclusive results are not listed. Calls of active or inactive are those of the source. The call rests on the fitted dose curve; in most records, active means well fitted curve in the direction sought with a large enough effect; inconclusive means small, poorly fitted or top-dose-only effect, or another doubt; inactive means no such curve, though single readings can be large or run the other way.
# Target: Lysosomal acid glucosylceramidase (Homo sapiens) (UniProt P04062)
# Sequence (P04062 whole entry N409S): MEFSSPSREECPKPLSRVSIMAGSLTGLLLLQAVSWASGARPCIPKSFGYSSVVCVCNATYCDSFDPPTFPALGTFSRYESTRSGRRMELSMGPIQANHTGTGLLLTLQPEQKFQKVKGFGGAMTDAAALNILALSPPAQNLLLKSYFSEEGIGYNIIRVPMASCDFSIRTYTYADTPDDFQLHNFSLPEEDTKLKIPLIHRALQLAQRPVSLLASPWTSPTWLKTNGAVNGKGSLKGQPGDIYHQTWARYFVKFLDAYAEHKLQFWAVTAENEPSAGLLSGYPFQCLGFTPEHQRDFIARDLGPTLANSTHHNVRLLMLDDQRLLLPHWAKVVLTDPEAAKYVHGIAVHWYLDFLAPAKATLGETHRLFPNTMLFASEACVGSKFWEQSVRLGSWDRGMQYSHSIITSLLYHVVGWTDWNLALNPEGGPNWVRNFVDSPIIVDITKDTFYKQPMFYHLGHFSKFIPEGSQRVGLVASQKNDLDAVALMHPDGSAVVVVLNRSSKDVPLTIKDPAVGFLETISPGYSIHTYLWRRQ
# Assay: qHTS Assay for Inhibitors and Activators of N370S glucocerebrosidase as a Potential Chaperone Treatment of Gaucher Disease: Primary Screen Confirmation;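 on Potency: enzyme source is Gaucher patient spleen homogenate not purified recombinant protein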
# Settings: N370S glucocerebrosidase enzyme activity, fluorogenic substrate; series mostly up to 54 µM
# In short: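 Patient-spleen homogenate carrying N370S GC (27 ug) in pH 5.0 citrate buffer with 0.01% Tween-20, 1 mM 4-methylumbelliferyl-beta-glucoside, 40 min at 37C; fluorescence 365/440 nm after NaOH/glycine stop; AC50 from Hill fits.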
# Potency means the concentration at half of the fitted maximal effect.
row,SMILES,Potency
1,O=S(=O)(c1ccc2ccccc2c1)N1CCN(c2nc(-c3ccccc3)nc3ccccc23)CC1,4.61 µM (active)
2,O=[N+]([O-])c1ccc(S(=O)(=O)N2CCN(c3nc(-c4cccs4)nc4ccccc34)CC2)cc1,3.2 µM (active)
3,O=S(=O)(c1ccccc1C(F)(F)F)N1CCN(c2nc(-c3ccccc3)nc3ccccc23)CC1,2.91 µM (active)
4,Cc1ccc(S(=O)(=O)N2CCN(c3nc(-c4cscn4)nc4ccccc34)CC2)cc1,4.11 µM (active)
5,O=S(=O)(c1cccs1)N1CCN(c2nc(-c3cccs3)nc3ccccc23)CC1,0.819 µM (active)
6,O=S(=O)(c1cccc(Cl)c1)N1CCN(c2nc(-c3cccs3)nc3ccccc23)CC1,1.6 µM (active) and 1.79 µM (active)
7,COc1ccc(-c2cc3ccc(OCC(C)=O)cc3oc2=O)cc1,inactive
8,Cc1csc(NC(=O)CN2C(=O)c3ccccc3S2(=O)=O)n1,inactive
9,Cc1ccc(S(=O)(=O)N2CCN(c3nc(-c4cccs4)nc4c3ncn4COC(=O)C(C)(C)C)CC2)cc1,inactive
10,O=S(=O)(c1ccc(Cl)cc1)N1CCN(c2nc(-c3ccc(F)cc3)nc3cc(Cl)ccc23)CC1,inactive
11,COc1ccc(Nc2nc(-c3cccs3)nc3ccccc23)cc1,2.25 µM (active)
12,c1ccc(CNc2nc(-c3cccs3)nc3ccccc23)cc1,7.13 µM (active) and 5.66 µM (active)
13,O=S(=O)(/C=C/c1ccccc1)N1CCN(c2nc(-c3ccccc3)nc3ccccc23)CC1,11.6 µM (active)
14,Cc1ccccc1NC(=O)Nc1ccccn1,inactive
15,Cc1ccc(S(=O)(=O)N2CCN(c3nc(-c4cccs4)nc4cccnc34)CC2)cc1,2.53 µM (active)
16,CCOC(=O)c1ccc(S(=O)(=O)N2CCN(c3nc(-c4ccccc4)nc4ccccc34)CC2)cc1,5.17 µM (active)
17,COc1cccc(NC(=O)CSc2nc3c(sc4ccccc43)c(=O)n2CCCN2CCCC2)c1,inactive
18,Cc1ccc(S(=O)(=O)N2CCN(c3nc(-c4ccco4)nc4ccccc34)CC2)cc1,1.01 µM (active)
19,O=S(=O)(c1cccc(C(F)(F)F)c1)N1CCN(c2nc(-c3cccs3)nc3cc(Cl)ccc23)CC1,inactive
20,CCc1ccc(NC(=O)CN(c2ccc(OC)cc2)S(=O)(=O)c2c(C)[nH]c(=O)[nH]c2=O)cc1,6.51 µM (active)
21,N#Cc1ccc(S(=O)(=O)N2CCN(c3nc(-c4cccs4)nc4ccccc34)CC2)cc1,2.01 µM (active)
22,Cc1ccc(S(=O)(=O)N2CCC(c3nc(-c4cccs4)nc4ccccc34)CC2)cc1,inactive
23,COCCNC(=O)/C(C#N)=C/c1c(N2CCN(C)CC2)nc2c(C)cccn2c1=O,inactive
24,O=S(=O)(c1ccc2c(c1)OCCO2)N1CCN(c2nc(-c3cccs3)nc3ccccc23)CC1,410 nM (active) and 450 nM (active)
25,O=S(=O)(c1ccc(F)cc1)N1CCN(c2nc(-c3cccc(Br)c3)nc3ccccc23)CC1,inactive
26,CC1(C)CCc2cc(S(=O)(=O)N3CCN(c4nc(-c5cccs5)nc5ccccc45)CC3)ccc2O1,1.13 µM (active)
27,O=S(=O)(c1ccc2ncsc2c1)N1CCN(c2nc(-c3cccs3)nc3ccccc23)CC1,0.366 µM (active)
28,Cc1ccc(S(=O)(=O)N2CCN(c3nc(-c4cccs4)nc4ccccc34)CC2)cc1,259 nM (active) and 730 nM (active) and 366 nM (active)
29,O=[N+]([O-])c1ccccc1S(=O)(=O)N1CCN(c2nc(-c3ccccc3)nc3ccccc23)CC1,5.69 µM (active)
